Screening results deposited in PubChem by National Center for Advancing Translational Sciences (NCATS).
PI4K2A block – blocks human PI4K2A kinase activity | AID 1346378 | Q9BTU6 | purified PI4K2A, ADP-Glo luminescence, 1 h; hits give low values | 0.13% of 420,000 active | activity change, negative = inhibition, % at 76.9 µM; in the data active = activity change below about -50%; inconclusive = mostly about -30% to -49%;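 note: -100% = wells without enzyme as full effect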
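Compounds are screened against recombinant PI4K2A using PI as substrate and ATP, the latter dispensed at 300 microM. Reactions run one hour at ambient temperature before ADP-Glo detection; full inhibition defined by wells lacking enzyme.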
KAT2A inh – GCN5L2 (KAT2A) acetyltransferase inhibition; Q92830; GCN5L2 HAT assay, ThioGlo1 CoA-SH fluorescence; Potency, µM (highest dose often 58.9 µM), for the others: top-dose activity change, negative = inhibition, usual class: inhibitors; 0.21% of 390,000 active; note: potency is the fitted concentration of half-maximal effect
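Compounds, pin-transferred from DMSO stocks, meet 20nM GCN5L2 for 15 min before the reaction begins with H3(1-25) peptide (75uM) and acetyl-CoA (70uM). Thiol-reactive ThioGlo1 reports CoA release over 20 min at room temperature.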
Pin1 inhibitor – human Pin1 inhibition; Potency, µM (series often up to 115 µM), for inactives: at the highest dose activity, negative = inhibition, hits mostly inhibitors; Q13526; AID 504891; 0.009% of 390,000 active; Pin1 FP peptide displacement, HiFluor488, 10 min; active = well fitted inhibition curve with a large enough effect in the polarisation, with a control signal flat, not every such curve was filed as active; inconclusive = small, poorly fitted or top-dose-only effect, or effect the other way, or a change in a side signal; inactive = no such curve, though single readings can be large or run the other way; the % refers to the polarisation; note: potency is the fitted concentration of half-maximal effect
Target sequence (Q13526 whole entry, looked up): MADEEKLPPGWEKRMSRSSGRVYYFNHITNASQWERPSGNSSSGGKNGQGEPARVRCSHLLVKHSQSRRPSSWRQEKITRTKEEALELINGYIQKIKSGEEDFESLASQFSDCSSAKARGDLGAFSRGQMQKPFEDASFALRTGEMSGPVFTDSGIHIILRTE
RGS12 GoLoco inh – RGS12 GoLoco-Gai1 interaction inhibition; P63096; AID 880; Potency, µM (top dose mostly 61.6 µM), for inactives: at the highest dose activity, negative = inhibition, usual class: inhibitors; Gai1:RGS12 GoLoco peptide FP, rhodamine, 10 min; 0.44% of 230,000 active; active = well fitted inhibition curve with a large enough effect, not every such curve was filed as active; inactive = no such curve, though single readings can be large or run the other way; note: potency is the fitted concentration of half-maximal effect; nearly all actives have a fitted effect of over 30% in size
Target sequence (P63096 whole entry, looked up): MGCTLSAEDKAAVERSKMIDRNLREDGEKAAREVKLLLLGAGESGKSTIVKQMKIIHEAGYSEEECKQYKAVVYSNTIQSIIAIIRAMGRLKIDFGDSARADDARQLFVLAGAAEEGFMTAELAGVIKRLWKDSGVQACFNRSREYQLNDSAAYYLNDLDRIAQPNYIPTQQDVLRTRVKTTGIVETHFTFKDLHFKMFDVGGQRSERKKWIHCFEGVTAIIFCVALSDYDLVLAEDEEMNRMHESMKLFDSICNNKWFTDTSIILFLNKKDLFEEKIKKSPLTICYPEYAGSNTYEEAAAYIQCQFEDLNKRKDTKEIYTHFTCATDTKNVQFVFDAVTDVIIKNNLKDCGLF
PI5P4Ka inh – PI5P4K alpha (human) kinase inhibition; P48426; PI5P4Kalpha enzyme, ADP-Glo luminescence, 60 min; hits give low values; max response, %; 1.2% of 330,000 active; AID 652105; active = max response of -50% or lower; inconclusive = between -30% and -50%; inactive = -30% or higher; note: value at the top dose of about 77 µM
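Luminescence from ADP-Glo served as readout of PI5P4Kalpha activity in a qHTS format. Reaction: enzyme, substrate, compound, ATP at 5 microM final, 60 min at RT.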
Tb PGK inh – T. brucei PGK inhibition; P07378; PGK/GAPDH coupled, Kinase-Glo luminescence, 60 min; Potency, µM (doses to about 57.5 µM), without a hit: top-dose activity change, negative = inhibition, usual class: inhibitors; 0.043% of 380,000 active; AID 602233; note: potency is the fitted concentration of half-maximal effect; nearly all actives have a fitted effect of over 60% in size
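Luminescent ATP detection (Kinase-Glo Plus) follows a 60-minute room-temperature incubation, with wells lacking PGK as controls. Buffer: 100 mM TEA (pH 7.6), 5 mM MgCl2, 0.01% Tween-20. Coupling enzyme GAPDH (100 nM final) supplies unstable 1,3-BPG in-well.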
Active calls of the source: *; i = inactive; ? = inconclusive; . = not tested or not shown. Rows were chosen to be rich in hits. Some 1.2% of all compounds tested hit in one or more screens of this group. Unless noted, calls come from the whole dose curve; as a rule, active = well fitted curve in the direction sought with a large enough effect; inconclusive = small, poorly fitted or top-dose-only effect, or another doubt; inactive = no such curve, though single readings can be large; an effect the other way counts as inactive or inconclusive. Unless noted, % is set by controls: 0 for no effect and ±100 for the full control effect.

SMILES	PI4K2A block	KAT2A inh	Pin1 inhibitor	RGS12 GoLoco inh	PI5P4Ka inh	Tb PGK inh
Cc1ccc(-c2cc(-c3ccc(F)cc3)c(C#N)c(N)n2)o1	-1.5	-15.0%	?	63.1%	-67.2*	-7.7%
COc1ccc2c(Sc3ccccc3)c(C(=O)NCc3cccc(OC)c3OC)[nH]c2c1	-3.8	-5.2%	34.4%	.	.	i
COCCCNC(=O)c1ccccc1Oc1ccccc1	3.2	-1.9%	-2.7%	8.6%	-7.0	-0.7%
COc1ccc([C@H]2Oc3cc(O)cc(O)c3C(=O)C2[C@@H]2C(=O)c3c(O)cc(O)cc3O[C@@H]2c2ccc(OC)cc2)cc1 (stereo partly specified)	3.5	-3.5%	7.5%	17.1%	-58.0*	0.4%
CC(C)=CCc1c(O)cc(O)c2c1O[C@H](c1ccccc1)CC2=O	.	.	.	3.0%	.	.
CN(CCOC(=O)/C=C/c1ccco1)Cc1ccccc1	-19.1	-5.8%	?	1.5%	-9.9	11.2µM*
Cc1oc(-c2ccc3c(c2)OCCO3)cc1C(=O)O	-74.6*	-4.5%	1.4%	-2.9%	-28.0	?
O=C1c2c(O)cc(O)cc2OC(c2ccc(O)c(O)c2)C1O (stereo unspecified)	-0.1	-6.7%	.	-36.3%	.	.
COc1ccccc1CNc1nc(-c2ccc3c(c2)OCO3)nc2ccccc12	.	-17.4%	.	-0.1%	.	.
CCn1c(/C=C/N(C)c2ccccc2)[n+](CC)c2ccc(Cl)cc21	-2.4	-21.3%	2.5%	1µM*	.	0.8%
O=C(CSc1ccsc1[N+](=O)[O-])NCc1ccco1	-3.7	-15.3%	?	5.5%	-70.7*	-18.9%
Cc1ccc(S(=O)(=O)N2CCN(C(=O)CCn3cncn3)CC2)cc1	5.9	-0.1%	5.2%	.	0.6	-4.0%
N#CCC(=O)Nc1ccc(C(=O)OCC(=O)N=c2sccn2Cc2ccccc2Cl)cc1	-4.4	-31.6%	?	.	-52.7*	-9.1%
C/C=C(/C)C(=O)Nc1cccc(C2=NOC3(C2)C[C@@H](C(N)=O)N(C(=O)CC(c2ccccc2)c2ccccc2)C3)c1 (stereo partly specified)	1.0	-8.2%	14.3%	-3.8%	1.4	-11.6%
Cc1ccnc(NC(=O)c2ccc(OCC3CCCO3)cc2)c1 (stereo unspecified)	-62.8*	-25.7%	-9.9%	.	?	?
C=C(C)C(=O)Nc1cccc(C2=NOC3(C2)C[C@H](C(N)=O)N(C(=O)CC#N)C3)c1 (stereo partly specified)	?	-15.5%	52.2%	1.5%	-19.8	?
O=c1c(C(c2ccc(Cl)cc2)c2c(O)nc3n(c2=O)CCS3)c(O)nc2n1CCS2	1.4	-15.9%	-8.6%	-31.2%	?	-6.4%
COc1ccc(N(Cc2nnc3n2CCCCC3)C(=O)Nc2ccc(Cl)cc2)cc1Cl	0.8	-6.8%	0.5%	.	.	2.0%
O=C(Nc1nccs1)c1ccc2ccccc2c1	2.6	-11.3%	-6.9%	.	-0.5	-5.3%
O=C(c1ccccc1)c1cc(-c2ccccc2)on1	-51.1*	-19.1%	0.4%	-5.1%	13.8	?
CCOc1cccc(CNn2cnnc2)c1OCc1ccccc1Cl	10.6	-1.4%	-5.7%	6.2%	2.3	-1.3%
C#CCOCCOCCOCCNc1nc(N2CCN(C(=O)CCCCCCCCCCNC(=O)[C@H](CO)n3cc(CCCSC)nn3)CC2)nc(N2CCN(C(=O)CCCCCCCCCCNC(=O)[C@H](CCCN=C(N)N)n3cc(C[C@@H](C)CC)nn3)CC2)n1	2.0	-12.8%	260.1%	.	-79.0*	-2.0%
c1ccc(-c2cc(-c3ccccc3)ncn2)cc1	0.3	.	0.7%	.	13.0	-7.5%
Cc1cccc(C)c1NC(=O)C(c1ccc(-c2ccccc2)cc1)n1c(=O)c(-c2ccco2)nc2ccccc21 (stereo unspecified)	-12.3	.	.	.	-99.1*	.
COc1ccc(-c2ccc3c(N)c(C(=O)NCc4ccc(Cl)cc4)sc3n2)cc1	-1.1	20µM*	?	.	.	-4.6%
SMILES	PI4K2A block	KAT2A inh	Pin1 inhibitor	RGS12 GoLoco inh	PI5P4Ka inh	Tb PGK inh
Cc1ccccc1CNCCSc1nnnn1C	-4.1	1.8%	23.4%	.	.	-8.3%
COc1cc(C(=O)N/C(=C\c2cn(S(=O)(=O)N(C)C)c3ccccc23)C(=O)NCCCO)cc(OC)c1OC	1.0	?	-1.2%	1.5%	-0.4	-2.3%
CCOc1ccccc1C=C1SC(=S)NC1=O	9.3	.	1.4%	.	-66.2*	2.3%
O=C(Nc1ccccc1C(=O)O)c1ccc(CN2C(=O)c3ccccc3C2=O)cc1	3.3	-13.5%	4.7%	.	-53.4*	-2.1%
CCn1c(O)c(/C=C/C=C/C=Nc2ccccc2)sc1=S	-1.1	-2.5%	37.6%	184.8%	-63.0*	-6.8%
COc1cc(NS(=O)(=O)c2ccc(C)cc2)c2ncccc2c1	-3.7	-6.8%	3.4%	9.3%	1.3	-4.0%
Nc1nc2ccc([N+](=O)[O-])cc2[nH]1	1.4	-4.1%	-6.5%	-6.3%	-13.3	-9.3%
COc1cc(/C=C2\C(=O)ON=C2c2ccc(Cl)cc2)ccc1O	-3.1	.	2.5%	.	-17.6	-3.0%
COc1ccc(C(=O)NC(=S)N2CCC(C)CC2)cc1Br	-5.9	0.3%	-4.5%	.	-3.2	-10.7%
CCCC[C@H]1C2CC(OC(=O)Nc3ccc(Br)cc3)C(C2)[C@H]2CCCCN21 (stereo partly specified)	-1.5	.	.	.	.	.
Cc1ccc(-n2c(Cl)c(Cl)nc(Cl)c2=O)cc1	-4.2	-2.2%	9.5%	2µM*	-11.9	i
Cc1ccc(-c2cc(-c3ccc(Cl)cc3)c(C#N)c(N)n2)o1	2.7	?	9.1%	0.2%	-92.6*	i
N#Cc1c(Cl)nsc1NC(=O)c1ccccc1	-7.2	-8.1%	2.7%	11.0%	-53.8*	-9.1%
CN1CCN(C(c2ccccn2)c2cc(Cl)c3cccnc3c2O)CC1 (stereo unspecified)	-4.3	-16.0%	-7.2%	-0.5%	?	-3.9%
O=C(Nc1n[nH]c(=S)s1)c1ccc2ccccc2c1	3.0	-12.8%	-1.3%	.	-55.2*	1.5%
O=C(NCc1ccccc1)C(c1cccc2ccccc12)n1c(=O)c(-c2ccco2)nc2ccccc21 (stereo unspecified)	-8.2	.	.	.	?	.
Cc1ccc(-c2csc3ncnc(NCCC(=O)O)c23)cc1	4.7	-15.7%	0.4%	.	?	6.0%
CCC1=NN2C(=N)/C(=C\c3ccc(OCc4cc(=O)n5nc(CC)sc5n4)c(OC)c3)C(=O)N=C2S1	-6.3	-19.3%	?	9.7%	-71.1*	-16.2%
OC(CNC1CCCC1)COc1c(F)cc(Br)cc1F (stereo unspecified)	-3.3	1.8%	2.9%	8.5%	.	-1.0%
N#Cc1cc2nc(O)c(O)nc2cc1[N+](=O)[O-]	-2.4	-7.2%	-11.7%	0.2%	-57.3*	-4.6%
CC1=C(CCC(=O)O)c2cc3nc(cc4[nH]c(cc5[nH]c(cc1n2)c(C)c5C(C)O)c(C)c4C(C)O)C(C)=C3CCC(=O)O (stereo unspecified)	.	1.2%	.	12.6µM*	.	.
Cc1oc2c(O)c(O)ccc2c(=O)c1-c1cnn(-c2ccccc2)c1	4.6	-1.1%	?	2.24µM*	.	-4.5%
